According to PubChem BioAssay AID1347426 (Functional Genomics Laboratory (NCATS/FGL), 2020):
The whole screen tested about 31,000 sequences, of which about 1,400 (4.5%) were called active.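 Rule for the calls: active = median seed-adjusted z-score above 1 or below -1; inactive = the rest.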 Shown is part of a subset that was picked to be rich in actives.

Assay: Novel Modifiers of Survival Motor Neuron (SMN) Protein: Gene Identification via Genome-wide siRNA Screen;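 note: luminescence tracks full-length SMN protein made from the SMN2 reporter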
Conditions: HEK293T SMN2-luciferase reporter, siRNA knockdown, 72 h; actives lie on both sides
Method in brief: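 Steps: spot 1 pmol siRNA, add Lipofectamine RNAiMax in serum-free DMEM, seed HEK293T SMN2–luciferase reporter cells; incubate 72 h at 37 °C; add ONE-Glo; normalize luminescence to control siRNA, log10, MAD. Candidates: |MAD| > 1.0.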

Sequence	median seed-adjusted z-score
GCAGCAAACUGACGGAGAATT against PCTK3	0 (inactive)
UAUGAGUUGUUGUUGGGAATT against NSUN5	0.118 (inactive)
GCUUACAUAGCAAAUCUAATT against ST8SIA2	0.516 (inactive)
GGAUCGAGUUUGAUAACGATT against ITGA6	-0.224 (inactive)
CAACUUGCCUUGUUAACCATT against ZDHHC2	0.133 (inactive)
CUAUAGAUGUGAUCAGUGUTT against ZNF32	0.034 (inactive)
GCUUACUAGUUUGAACGGATT against SPATA5	-1.04 (active)
CGACUCUGACACCACCAUATT against GOSR2	-1.25 (active)
CGGAGGUGACUGACAGAUATT against CAMKV	-0.193 (inactive)
GUAUUCCAGCGAAUCCGAUTT against PAK7	-0.202 (inactive)
CGGGCUCCGUAGUCACAUUTT against NAALADL1	-0.0444 (inactive)
GCAGUUAGAUGUCAGGACATT against PPIA	0.0169 (inactive)
GGACCUCCCUUCAACAUCATT against DYSF	-0.23 (inactive)
GGCUCUCUGUCAACUAUGATT against MGC21874	-0.354 (inactive)
GGUUAUACUCGGGCAGAGATT against NDUFS5	-1.35 (active)
GAUAUAUCCGAAACCAGUATT against PDGFD	0.366 (inactive)
GCAUCAGCUCACAACAAAATT against SF3B4	-2.56 (active)
CUCUCUCUCUACGAACAUUTT against TCF7	-0.338 (inactive)
CGCCGACUGUCAUGCUUCATT against FCN1	0.346 (inactive)
CAGCUGUUCUCAUAUGCUATT against ATP5G3	0 (inactive)
GCACGAAUUUCAGCACCAATT against HOXD1	0.144 (inactive)
GACAAUAUCCUACCCAUUUTT against SLC25A16	0.0479 (inactive)

Sequence	median seed-adjusted z-score
GAUGUUCCCUAUAUGCAAATT against CLDN10	0.0399 (inactive)
UGAUGAAUGUUAUCGAGAATT against RFC2	0.00126 (inactive)
CAAGUUCCUUAACAAGGAATT against EIF2B4	0 (inactive)
GCACCUAUGAGGAAAAUGATT against LAMB2	1.12 (active)
AGCUCUUUGCUACAGAUGATT against ACAD8	1.06 (active)
GGACGAUGUCUACAGCCUATT against SIN3B	0.509 (inactive)
GAGUGCAAUUGGAACCUGATT against ARHGAP30	0.0946 (inactive)
ACUUCUACACGUUUCCAAATT against THAP11	-1.36 (active)
GUCUCAAUCUAAUAAGGAATT against TTLL1	0.322 (inactive)
GAAGUAUGAAGAAGAAGUATT against KRT83	1.15 (active)
CAGUUUGCUCUAUCAGUAATT against PSTPIP2	0.0136 (inactive)
GCUCUUUGCCGUUUCUAAUTT against SLC29A2	-0.0569 (inactive)
CGGCUACGACGAUUACGAATT against MYO15A	0.0508 (inactive)
GGAAAGACAUGUAAGAGCATT against BMP8B	0 (inactive)
GGAAUGGAAUGAUCGGUGATT against GRIN2A	0.025 (inactive)
GCACUAUCCAGUUUGUGGATT against TUBA3E	-0.35 (inactive)
CAUCUACUGUCAUUAACCATT against ITIH5	-0.289 (inactive)
GGAUUUGCCGAAUUAACAATT against RELB	1.16 (active)
CGAACGAGCUAUCACAGAATT against TFB1M	0.172 (inactive)
GGGUUUGCACUGAAACGAATT against CIR	-0.197 (inactive)
CGCUGUCUCGGGAGAGAAATT against SFRS3	2.74 (active)
GUUCAUCUCUUGUAAGGAUTT against CABP5	0.372 (inactive)

Sequence	median seed-adjusted z-score
GAACUAAACUUGUUAAUGATT against TRIM36	-0.262 (inactive)
GGCCGAGUGUACUACUUCATT against PIN1	0.156 (inactive)
GUGAUAAAGUGAUAAGAUUTT against CPA6	0.343 (inactive)
GACCUUGAAUGUUCAACAUTT against ZNF470	-1.26 (active)
GGAGAGGAUUAUUUCCGCATT against SDR9C7	0 (inactive)
AGGGCUUGUUUGACAACUUTT against CHTF18	0.371 (inactive)
GCUCGUAGUUGGGAUAACATT against FRAP1	-1.02 (active)
GCGGAAAAGCUGUAUCUAUTT against POLR3E	-0.55 (inactive)
GGUAUGGAUUUAACAGUCATT against DHODH	-0.422 (inactive)
CGAGGAGCUGAAUUCCCAATT against SLC9A3R1	-0.418 (inactive)
GGAUGGUCUUUUAGUAAGATT against CBR4	-0.66 (inactive)
GCUUCUACCCGGACGAAGATT against MYCN	0.00242 (inactive)
CUUGAUGACUCUAAACCUATT against RUNX2	0.335 (inactive)
GCAUCGACCGGGUUUAUGATT against KARS	-0.152 (inactive)
GGACACAUCUCGGACAGCATT against KLK9	-0.476 (inactive)
CCGAAUCAUUAUGCACCAATT against OCLN	0.232 (inactive)
GCAACAUCCUCAUUGUAUUTT against MCHR2	-0.658 (inactive)
GGACUGAUCAUGAACCUCUTT against CPEB3	0.086 (inactive)
GUUUACCUCUGGAUACACUTT against SNRPD1	-2.97 (active)
CAAUGUGGUGUAUAAUACATT against VNN2	-0.583 (inactive)
AUGCUGAUCAGGAAAAGUATT against TEX13A	-1.22 (active)
GUUACGCCCUGAUUCUAAATT against MAT2A	-1.9 (active)

Sequence	median seed-adjusted z-score
GAAAGACACUGGGACUCGATT against SNRNP35	0.172 (inactive)
GGUUGAAGCUUAUUGCAGATT against HARS2	0 (inactive)
GCCUAGAGCUAAGUACCAATT against CHUK	-0.613 (inactive)
GGUGUUAUCCUAUGAGGUATT against MPP4	0.13 (inactive)
AGAAGACCCGUAGACUGAATT against NEUROG2	-0.366 (inactive)
GAAGGACAUGUACAAGAAATT against ITPKA	-0.136 (inactive)
CACCCACCGCCACAAUAAATT against BSG	0.211 (inactive)
GUAUCACUCUUAGAAUCCATT against GP1BA	0.0803 (inactive)
CCAUUGAAGCUUGAGAGAATT against ZNF286A	0.0368 (inactive)
CUGUUGAGGUUGUUAUUGATT against GABPA	1.43 (active)
GACUCAAUGGUUUGCAUUATT against CTDP1	-2.29 (active)
GCUCAUCCCUGUGCAUGGUTT against LY6G5B	-1.29 (active)
GGACUUCAAUAUCGCAGUATT against PLCE1	0.597 (inactive)
CAGGAGCAGUUAGACUUAATT against DNALI1	0.699 (inactive)
CAUCAGGAAUUACGGGACATT against GPR123	0 (inactive)
CCACAUGCUUCAAACAUCATT against TOR1A	-0.231 (inactive)
CGUGCACAGAUAUUACGCATT against FIGNL1	-0.408 (inactive)
GUUGAUAAGUUUUACCGAUTT against ADAM19	0.0996 (inactive)
CUAGCAACAUGGACAUAUUTT against STS	-0.392 (inactive)
GGAGAUUAGCAAGACCAUUTT against HOXC10	0.000966 (inactive)
CUUUGGAACAAAUACCGAATT against NXN	0.175 (inactive)
GGAUCGUGGUCUUUCCAAATT against FNTA	1.04 (active)

Sequence	median seed-adjusted z-score
GGGCAGUUCUUGCAACCAUTT against ALDH1A2	0.564 (inactive)
CCAGCUCUUCCAUACAAUATT against RAB9A	0.247 (inactive)
GCUCCAAUGUCUACAGAAATT against MRGPRE	-0.65 (inactive)
GAAUCGCAAGGAUAUGAUATT against MSH2	0 (inactive)
CCUAUGACAUGUUUCCAGATT against MAP4K2	-0.439 (inactive)
CAACUGUUCCUGUAUUGAATT against SLCO4C1	-0.116 (inactive)
GCCUCUUGCUAGGCAUAGCTT against CLDN15	0.973 (inactive)
GGAUCAGUAUGGGCAAAGATT against CALB1	0.191 (inactive)
GGACAAUCCUUUCAUUAAUTT against HTR3C	-0.221 (inactive)
GGAGACUAGUAAGCACUAUTT against JARID1B	0 (inactive)
CUACUCAACAGACAUAAUATT against TRIP13	1 (active)
GGAAGGCUUUUAGCAAUGATT against ZNF570	0.662 (inactive)
CAAAGGUUAUUCUGCAUAUTT against CTSO	0.322 (inactive)
AGUACGGACAGAUCUCUGATT against CIRBP	-0.701 (inactive)
GGAUGAAGGUAGUUACGUUTT against RAVER2	-0.258 (inactive)
GCAGGACCCAUUACGGCUATT against DPEP1	-0.886 (inactive)
CGACAGGGUAUCCAACUAATT against WASL	0.143 (inactive)
UAGGGAAGCUGAAAGUGCATT against OXER1	-0.471 (inactive)
CCAUCGACAUUGAAACCUUTT against PITPNM2	0.275 (inactive)
CGAGCCCAAGGAACAUGAATT against NKX2-3	-0.2 (inactive)
